Values joined by “and” are separate entries in the source; they are usually repeats but may differ in a detail not shown here. Equal values may be shown once. Values without a mark were called inactive. Entries that show only a call come without a potency. Active and inactive are the calls of the source. Unless noted, calls come from the whole dose curve; as a rule, active = well fitted curve in the direction sought with a large enough effect in the repeat runs; inconclusive = weak or mixed curves; inactive = no such curve, though single readings can be large; an effect the other way counts as inactive or inconclusive.
Tests used:
[1] = qHTS assay for small molecule agonists of the p53 signaling pathway (AID 651631; calls by dose curve; note: nearly all actives have a fitted effect of over 15% in size; note: potency is the fitted concentration of half-maximal effect)
Summary of the method: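 Read-out is beta-lactamase FRET fluorescence measured 2 h after substrate addition at room temperature, in HCT-116 cells with a p53 response element-driven reporter exposed to compounds for 16 h at 37 °C.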

[2] = qHTS assay for small molecules that induce genotoxicity in human embryonic kidney cells expressing luciferase-tagged ATAD5 (AID 651632); note: nearly all actives have a fitted effect of over 15% in size
Summary of the method: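 DMSO vehicle served as the control. HEK293T reporter cells, 16 hr at 37C, then 30 min Amplite at room temperature; ATAD5 induction is measured as luciferase activity.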

[3] = qHTS assay for small molecule agonists of the p53 signaling pathway - cell viability (AID 651633; calls by dose curve;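 note: p53RE-bla HCT reporter cells with a stable beta-lactamase p53 reporter; series mostly up to about 83 µM; nearly all actives have a fitted effect of over 30% in size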)
Summary of the method: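 Viability counter-read: CellTiter-Glo luminescence (30 min, room temperature) in the same p53RE-bla plates. These plates had been exposed to compounds for 16 h at 37 C.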

[4] = qHTS assay for small molecules that induce genotoxicity in human embryonic kidney cells expressing luciferase-tagged ATAD5 - cell viability (AID 651634; calls by dose curve; note: nearly all actives have a fitted effect of over 25% in size)
Summary of the method: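 Here HEK293T cells with the ATAD5 luciferase reporter are incubated with test compounds for 15.5 hr, and cytotoxicity is then gauged by measuring protease activity in live cells using fluorescence.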

[5] = qHTS assay for small molecule disruptors of the mitochondrial membrane potential - cell viability (AID 720634; calls by dose curve; note: nearly all actives have a fitted effect of over 20% in size; note: potency is the fitted concentration of half-maximal effect)
Summary of the method: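 Viability of HepG2 cells is scored from ATP content by luminescence; cells are exposed to compound for 1 hr at 37 C and 5% CO2, then dosed with m-MPI dye before the CellTiter-Glo reagent.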

[6] = qHTS assay to test for compound auto fluorescence at 590 nm (red) in HepG2 cells (AID 720674)
Summary of the method: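 We screened compounds on adherent HepG2 cells, incubating them for an hour at 37 C in 5% CO2 before reading emission at 590 nm under 540 nm excitation; values reflect equivalence to Rose Bengal sodium fluorescence.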

[7] = qHTS assay to test for compound auto fluorescence at 535 nm (green) in HepG2 cells (AID 720675)
[8] = qHTS assay to test for compound auto fluorescence at 460 nm (blue) in HEK293 cells (AID 720678)
Summary of the method: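 Auto fluorescence in the blue band was quantified as triamterene equivalency. HEK293 cells were seeded at 2,000/well, dosed after a 4-5 hr attachment, and kept overnight at 37C before the 405/460 nm reading.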

[9] = qHTS assay to test for compound auto fluorescence at 535 nm (green) in HEK293 cells (AID 720680)
[10] = qHTS assay to test for compound auto fluorescence at 460 nm (blue) in HEK293 cell free culture (AID 720681)
Summary of the method: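 Blue fluorescence (Ex 405/Em 460 nm, triamterene-equivalent) was read immediately after pin transfer of compound or DMSO into medium (DMEM, 10% FBS) without cells.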

[11] = qHTS assay to test for compound auto fluorescence at 535 nm (green) in HEK293 cell free culture (AID 720682)
Summary of the method: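 Fluorescein serves as the green reference fluorophore; each compound's intrinsic emission at 535 nm (excitation 485 nm) is reported as an equivalent amount of that dye, measured in serum-containing DMEM without cells.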

[12] = qHTS assay to test for compound auto fluorescence at 590 nm (red) in HEK293 cell free culture (AID 720683)
Summary of the method: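 Red-channel autofluorescence of compounds in culture medium (DMEM, 10% FBS), no cells, measured at 540/590 nm. Rose Bengal sodium is the reference fluorophore for equivalence.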

[13] = qHTS assay to test for compound auto fluorescence at 590 nm (red) in HepG2 cell free culture (AID 720684)
Summary of the method: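 Cell-free; medium MEM + 10% FBS; compound or DMSO added by pintool; read Ex 540/Em 590 nm; Rose Bengal sodium as red reference fluorophore.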

[14] = qHTS assay to test for compound auto fluorescence at 460 nm (blue) in HepG2 cell free culture (AID 720685)
Summary of the method: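 Cell-free plates of MEM plus 10% FBS received 23 nL compound or DMSO vehicle; blue-channel (405/460 nm) intensity scored against triamterene as reference fluorophore.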

[15] = qHTS assay to test for compound auto fluorescence at 535 nm (green) in HepG2 cell free culture (AID 720686)
[16] = qHTS assay to test for compound auto fluorescence at 460 nm (blue) in HepG2 cells (AID 720687)
Summary of the method: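 Blue-channel autofluorescence (Ex/Em 405/460 nm, triamterene-equivalent) was measured after 1 hr compound exposure at 37 C, 5% CO2. Cells were HepG2, plated overnight at 37 C in MEM plus 10% FBS.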

[17] = qHTS assay to test for compound auto fluorescence at 590 nm (red) in HEK293 cells (AID 720679)
Summary of the method: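 Autofluorescence equivalency to Rose Bengal sodium, 540/590nm, in HEK293 cells exposed overnight to 23 nL compound per well.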

[18] = target: Glucocorticoid receptor (Homo sapiens) (UniProt P04150); experiment: qHTS assay to identify small molecule agonists of the glucocorticoid receptor (GR) signaling pathway (AID 720691; active = well fitted activation curve with a large enough effect in the signal ratio in the repeat runs, not every such curve was filed as active; inconclusive = weak or mixed curves, or effect the other way; inactive = no such curve, though single readings can be large or run the other way; the % refers to the signal ratio; note: potency is the fitted concentration of half-maximal effect)
Sequence of Glucocorticoid receptor (Homo sapiens) (P04150 whole entry, looked up): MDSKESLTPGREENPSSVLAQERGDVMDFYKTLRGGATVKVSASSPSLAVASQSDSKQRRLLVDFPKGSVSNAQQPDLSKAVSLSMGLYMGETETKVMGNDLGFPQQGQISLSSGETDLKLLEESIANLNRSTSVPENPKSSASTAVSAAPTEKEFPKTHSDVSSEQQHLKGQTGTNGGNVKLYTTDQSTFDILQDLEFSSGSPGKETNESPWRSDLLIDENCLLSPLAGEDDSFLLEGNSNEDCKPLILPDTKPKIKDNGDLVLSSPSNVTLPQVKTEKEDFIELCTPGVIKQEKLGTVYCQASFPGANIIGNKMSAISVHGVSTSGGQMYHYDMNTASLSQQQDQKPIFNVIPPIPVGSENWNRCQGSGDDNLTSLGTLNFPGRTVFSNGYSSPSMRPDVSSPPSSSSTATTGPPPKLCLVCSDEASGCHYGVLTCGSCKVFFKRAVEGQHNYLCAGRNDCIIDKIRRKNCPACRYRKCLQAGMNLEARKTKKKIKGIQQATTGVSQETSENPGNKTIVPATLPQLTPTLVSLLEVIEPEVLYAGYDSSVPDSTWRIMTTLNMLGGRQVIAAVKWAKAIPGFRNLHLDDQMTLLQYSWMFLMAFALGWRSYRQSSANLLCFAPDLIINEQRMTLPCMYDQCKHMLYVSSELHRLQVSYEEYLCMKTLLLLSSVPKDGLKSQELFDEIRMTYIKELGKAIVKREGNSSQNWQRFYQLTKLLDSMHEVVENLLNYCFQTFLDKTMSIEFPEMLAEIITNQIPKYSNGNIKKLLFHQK
Summary of the method: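 Compounds in DMSO, alongside positive controls, were added to GR-bla HeLa reporter cells and incubated 18 h at 37 C; GRE-driven beta-lactamase was detected by fluorescence after 2 h with FRET substrate at room temperature.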

[19] = target: Glucocorticoid receptor (Homo sapiens) (UniProt P04150); experiment: qHTS assay to identify small molecule antagonists of the glucocorticoid receptor (GR) signaling pathway (AID 720692; active = well fitted inhibition curve with a large enough effect in the signal ratio in the repeat runs, not every such curve was filed as active; inconclusive = weak or mixed curves, or effect the other way; inactive = no such curve, though single readings can be large or run the other way; the % refers to the signal ratio)
Summary of the method: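 In a 1536-well cell format, compounds were added 4 h after seeding GR-bla HeLa cells, together with dexamethasone at 5 nM final; reporter activity was measured by FRET-substrate fluorescence following 18 h at 37 C.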

[20] = qHTS assay for small molecule disruptors of the mitochondrial membrane potential (AID 720635); note: potency is the fitted concentration of half-maximal effect
Summary of the method: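 Mitochondrial membrane potential tracked with Mito-MPS dye, red aggregates (ex 540/em 590 nm) against green monomers (ex 490/em 535 nm). Compound treatment 1 hr at 37C, dye 30 min in HepG2.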

| SMILES | Potency [1] | Potency [2] | Potency [3] | Potency [4] | Potency [5] | Potency [6] | Potency [7] | Potency [8] | Potency [9] | Potency [10] | Potency [11] | Potency [12] | Potency [13] | Potency [14] | Potency [15] | Potency [16] | Potency [17] | Potency [18] | Potency [19] | Potency [20] |
| --- | --- | --- | --- | --- | --- | --- | --- | --- | --- | --- | --- | --- | --- | --- | --- | --- | --- | --- | --- | --- |
| c1cnccn1 | inactive | inactive | inactive | inactive | inactive | inactive | inactive | inactive | inactive | inactive | inactive | inactive | inactive | inactive | inactive | inactive | – | – | – | – |
| CN1CCCCC1CCN1c2ccccc2Sc2ccc(S(C)=O)cc21 (stereo not drawn) | inactive | inactive | inactive | inactive | inactive | inactive | inactive | inactive | – | inactive | inactive | inactive | inactive | inactive | inactive | inactive | inactive | inactive | inactive | – |
| CCC(COC(=O)CCS)(COC(=O)CCS)COC(=O)CCS | 68.6 µM (active) | inactive | inactive | inactive | inactive | inactive | inactive | inactive | inactive | inactive | inactive | inactive | inactive | inactive | inactive | inactive | – | – | – | – |
| O=C1C(c2[nH]c3ccc(S(=O)(=O)O)cc3c2O)=Nc2ccc(S(=O)(=O)O)cc21 | inactive | – | inactive | inactive | inactive | inactive | inactive | inactive | inactive | inactive | inactive | inactive | inactive | – | inactive | inactive | inactive | – | – | inactive |
| CCC(=O)C(=O)CC | inactive | inactive | inactive | – | inactive | inactive | – | inactive | – | inactive | inactive | inactive | inactive | – | inactive | – | inactive | – | – | – |
| CCCCOC(=O)CC | inactive | inactive | inactive | – | inactive | inactive | inactive | – | inactive | inactive | inactive | inactive | inactive | inactive | inactive | inactive | – | inactive | inactive | inactive |
| Cc1c2ccccc2c(C)c2c1ccc1ccccc12 | 30.3 µM (active) and 54.5 µM (active) | inactive | – | inactive | 12.1 µM (active) | inactive | inactive | inactive | inactive | inactive | inactive | inactive | inactive | inactive | inactive | inactive | inactive | 3.85 µM (active) and 54.9 µM [inconclusive] (active) | – | 5.39 µM (active) and 24.3 µM (active) |

— PubChem BioAssay (Tox21)
